# Reference: PubChem BioAssay (NCI)
# The panel holds about 79,000 compounds, 15% with a hit somewhere; the sample as a whole holds those more often. Unmarked numbers belong to inactive results. Activity calls are given as the source filed them. No stated cut-off is given here; in the data, active means growth inhibition above about 70%; inactive means the rest.
# What was measured:
# [1] = NCI Yeast Anticancer Drug Screen. Data for the rad52 strain (AID 147);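 further: 0% = growth of vehicle-treated control cultures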; details: S. cerevisiae rad52 mutant growth inhibition, active compounds read high
# How it was run: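 Compounds are applied to a genetically defined yeast strain lacking normal DNA damage repair, and inhibition of growth is expressed relative to cultures given vehicle only.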
# [2] = NCI Yeast Anticancer Drug Screen. Data for the wt1 strain (AID 149);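 further: 0% = growth of vehicle-treated wt1 cultures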; details: S. cerevisiae wt1 strain (SPY 50644) growth inhibition, active compounds read high
# How it was run: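 wt1 strain grown with compound or vehicle; inhibition taken from the growth difference.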
# [3] = NCI Yeast Anticancer Drug Screen. Data for the rad50EPP+ strain (AID 151);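 further: 0% = growth of vehicle-treated control cultures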; details: S. cerevisiae rad50 mutant strain, active compounds read high
# How it was run: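 Compounds were applied to the rad50EPP+ yeast strain, which bears a defined DNA repair alteration, and growth inhibition was determined relative to vehicle-treated cultures.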
# [4] = NCI Yeast Anticancer Drug Screen. Data for the mgt1 strain (AID 153); details: S. cerevisiae mgt1 mutant growth inhibition, active compounds read high
# How it was run: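 Strain: mgt1 yeast, one of a set carrying defined DNA damage repair or cell cycle control alterations. Compound-treated growth compared with vehicle.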
# [5] = NCI Yeast Anticancer Drug Screen. Data for the rad50 strain (AID 155);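 further: 0% = growth of vehicle-only cultures of the same strain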; details: S. cerevisiae rad50 strain growth inhibition, active compounds read high
# How it was run: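 DNA repair mutant yeast, compound exposure, growth read-out; inhibition is taken relative to vehicle.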
# [6] = NCI Yeast Anticancer Drug Screen. Data for the mec2-1 strain (AID 157); details: S. cerevisiae mec2-1 strain, active compounds read high
# How it was run: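 Strain: mec2-1 (DNA repair/cell cycle alteration). Compound exposure, then growth measured; inhibition expressed relative to vehicle.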
# [7] = NCI Yeast Anticancer Drug Screen. Data for the rad14 strain (AID 159);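 further: 0% = growth of vehicle-treated control cultures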; details: S. cerevisiae rad14 strain growth inhibition, active compounds read high
# How it was run: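 DNA repair-defective yeast, compound-exposed; % growth inhibition derived by comparison with vehicle-treated controls.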
# [8] = NCI Yeast Anticancer Drug Screen. Data for the sgs1 mgt1 strain (AID 161);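 further: 0% = growth of cultures given vehicle only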; details: S. cerevisiae sgs1 mgt1 strain, active compounds read high
# How it was run: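 Genetically altered yeast, compound exposure, growth inhibition relative to vehicle.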
# [9] = NCI Yeast Anticancer Drug Screen. Data for the CLN2oe strain (AID 163);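 further: 0% = growth of vehicle-only control cultures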; details: S. cerevisiae CLN2oe strain, active compounds read high
# How it was run: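 Growth of a genetically modified yeast strain is measured after compound exposure and compared with cultures given vehicle alone.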
# [10] = NCI Yeast Anticancer Drug Screen. Data for the cln2 rad14 strain (AID 165);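 further: 0% = growth equal to vehicle treated cultures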; details: S. cerevisiae cln2 rad14 strain, active compounds read high
# How it was run: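 Compounds are applied to the cln2 rad14 yeast strain, and growth is then compared with that of vehicle-treated cultures to give inhibition.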
# [11] = NCI Yeast Anticancer Drug Screen. Data for the bub3 strain (AID 167); details: S. cerevisiae bub3 mutant strain, active compounds read high
# How it was run: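 In this screen, a yeast mutant lacking normal mitotic checkpoint function is challenged with compound. Relative growth versus vehicle gives the inhibition value.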
# [12] = NCI Yeast Anticancer Drug Screen. Data for the mlh1 strain (AID 171);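 further: 0% = growth of vehicle-treated control cultures of the same strain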; details: S. cerevisiae mlh1 strain growth inhibition, active compounds read high
# How it was run: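 Growth of the mutant yeast strain after compound exposure, expressed as inhibition relative to vehicle-only controls.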
# [13] = NCI Yeast Anticancer Drug Screen. Data for the sgs1 strain (AID 173);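 further: 0% = growth of vehicle-only control cultures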; details: S. cerevisiae sgs1 mutant, active compounds read high
# How it was run: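 Growth of a yeast strain bearing a defined genetic alteration is measured after compound treatment. Inhibition is expressed relative to vehicle-only controls.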
# [14] = NCI Yeast Anticancer Drug Screen. Data for the mlh1 rad18 strain (AID 175); details: S. cerevisiae mlh1 rad18 strain growth inhibition, active compounds read high
# How it was run: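 Read-out is yeast growth inhibition, calculated against vehicle-only controls. The compound was applied to a strain engineered with DNA damage repair alterations.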
# [15] = NCI Yeast Anticancer Drug Screen. Data for the rad18 strain (AID 177); details: S. cerevisiae rad18 mutant growth inhibition, active compounds read high
# How it was run: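 Growth of the mutant yeast strain after compound exposure, normalised to vehicle-only cultures.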
# [16] = NCI Yeast Anticancer Drug Screen. Data for the wt2 strain (AID 169);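 further: 0% = growth of vehicle-treated yeast cultures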; details: S. cerevisiae wt2 strain growth inhibition, active compounds read high
# How it was run: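 This strain belongs to a panel of yeast strains with defined genetic alterations in DNA damage repair or cell cycle control. Compounds are applied, and growth inhibition is measured against vehicle-treated cultures.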
# [17] = at 5.0 µM (retest, dose inferred, filed as 0.5)
# [18] = at 50.0 µM (retest, dose inferred, filed as 5.0)
smiles,measurement,setting,value
Nc1nc(N)c2nc(CNc3ccc(C(=O)NC(CCC(=O)O)C(=O)O)cc3F)cnc2n1 (stereo unspecified),growth inhibition,[1]; at 1.2 µM,28%
same,growth inhibition,[1]; at 3.7 µM,42%
same,growth inhibition,[1]; at 11.0 µM,62%
same,growth inhibition,[1]; at 33.0 µM,82% (active)
same,growth inhibition,[1]; at 100.0 µM,89% (active)
same,growth inhibition,[2]; at 1.2 µM,13%
same,growth inhibition,[2]; at 3.7 µM,12%
same,growth inhibition,[2]; at 11.0 µM,17%
same,growth inhibition,[2]; at 33.0 µM,50%
same,growth inhibition,[2]; at 100.0 µM,78% (active)
same,growth inhibition,[3]; at 1.2 µM,23%
same,growth inhibition,[3]; at 3.7 µM,13%
same,growth inhibition,[3]; at 11.0 µM,13%
same,growth inhibition,[3]; at 33.0 µM,15%
same,growth inhibition,[3]; at 100.0 µM,39%
same,growth inhibition,[4]; at 1.2 µM,19%
same,growth inhibition,[4]; at 3.7 µM,16%
same,growth inhibition,[4]; at 11.0 µM,15%
same,growth inhibition,[4]; at 33.0 µM,36%
same,growth inhibition,[4]; at 100.0 µM,63%
same,growth inhibition,[5]; at 1.2 µM,7%
same,growth inhibition,[5]; at 3.7 µM,18%
same,growth inhibition,[5]; [17],13%
same,growth inhibition,[5]; at 11.0 µM,30%
same,growth inhibition,[5]; at 33.0 µM,55%
same,growth inhibition,[5]; [18],86% (active)
same,growth inhibition,[5]; at 50.0 µM,43%
same,growth inhibition,[5]; at 100.0 µM,74% (active)
same,growth inhibition,[6]; at 1.2 µM,19%
same,growth inhibition,[6]; at 3.7 µM,26%
same,growth inhibition,[6]; [17],26%
same,growth inhibition,[6]; at 11.0 µM,81% (active)
same,growth inhibition,[6]; at 33.0 µM,93% (active)
same,growth inhibition,[6]; [18],97% (active)
same,growth inhibition,[6]; at 50.0 µM,86.7% (active)
same,growth inhibition,[6]; at 100.0 µM,94% (active)
same,growth inhibition,[7]; at 1.2 µM,0%
same,growth inhibition,[7]; at 3.7 µM,-19%
same,growth inhibition,[7]; at 11.0 µM,0%
same,growth inhibition,[7]; at 33.0 µM,54%
same,growth inhibition,[7]; at 100.0 µM,82% (active)
same,growth inhibition,[8]; [17],-4%
same,growth inhibition,[8]; [18],56%
same,growth inhibition,[8]; at 50.0 µM,39.5%
same,growth inhibition,[9]; at 1.2 µM,-8%
same,growth inhibition,[9]; at 3.7 µM,13%
same,growth inhibition,[9]; at 11.0 µM,18%
same,growth inhibition,[9]; at 33.0 µM,17%
same,growth inhibition,[9]; at 100.0 µM,46%
same,growth inhibition,[10]; [17],14%
same,growth inhibition,[10]; [18],-2%
same,growth inhibition,[10]; at 50.0 µM,-5.05%
same,growth inhibition,[11]; at 1.2 µM,6%
same,growth inhibition,[11]; at 3.7 µM,6%
same,growth inhibition,[11]; [17],2%
same,growth inhibition,[11]; at 11.0 µM,6%
same,growth inhibition,[11]; at 33.0 µM,35%
same,growth inhibition,[11]; [18],82% (active)
same,growth inhibition,[11]; at 50.0 µM,29.2%
same,growth inhibition,[11]; at 100.0 µM,73% (active)
same,growth inhibition,[12]; at 1.2 µM,16%
same,growth inhibition,[12]; at 3.7 µM,10%
same,growth inhibition,[12]; at 11.0 µM,8%
same,growth inhibition,[12]; at 33.0 µM,29%
same,growth inhibition,[12]; at 100.0 µM,46%
same,growth inhibition,[13]; at 1.2 µM,24%
same,growth inhibition,[13]; at 3.7 µM,14%
same,growth inhibition,[13]; at 11.0 µM,15%
same,growth inhibition,[13]; at 33.0 µM,41%
same,growth inhibition,[13]; at 100.0 µM,67%
same,growth inhibition,[14]; [17],18%
same,growth inhibition,[14]; [18],67%
same,growth inhibition,[14]; at 50.0 µM,-2.7%
same,growth inhibition,[15]; at 1.2 µM,20%
same,growth inhibition,[15]; at 3.7 µM,19%
same,growth inhibition,[15]; at 11.0 µM,35%
same,growth inhibition,[15]; at 33.0 µM,72% (active)
same,growth inhibition,[15]; at 100.0 µM,80% (active)
OC(/C=C/c1ccccc1)(Cc1cc(-c2ccccc2)n[nH]1)c1ccccc1 (stereo unspecified),growth inhibition,[1]; at 1.2 µM,14%
same,growth inhibition,[1]; at 3.7 µM,14%
same,growth inhibition,[1]; at 11.0 µM,11%
same,growth inhibition,[1]; at 33.0 µM,14%
same,growth inhibition,[1]; at 100.0 µM,9%
same,growth inhibition,[2]; at 1.2 µM,9%
same,growth inhibition,[2]; at 3.7 µM,5%
same,growth inhibition,[2]; at 11.0 µM,7%
same,growth inhibition,[2]; at 33.0 µM,8%
same,growth inhibition,[2]; at 100.0 µM,9%
same,growth inhibition,[3]; at 1.2 µM,12%
same,growth inhibition,[3]; at 3.7 µM,11%
same,growth inhibition,[3]; at 11.0 µM,14%
same,growth inhibition,[3]; at 33.0 µM,13%
same,growth inhibition,[3]; at 100.0 µM,13%
same,growth inhibition,[4]; at 1.2 µM,9%
same,growth inhibition,[4]; at 3.7 µM,12%
same,growth inhibition,[4]; at 11.0 µM,10%
same,growth inhibition,[4]; at 33.0 µM,12%
same,growth inhibition,[4]; at 100.0 µM,13%
same,growth inhibition,[5]; at 1.2 µM,8%
same,growth inhibition,[5]; at 3.7 µM,7%
same,growth inhibition,[5]; [17],-3%
same,growth inhibition,[5]; at 11.0 µM,4%
same,growth inhibition,[5]; at 33.0 µM,11%
same,growth inhibition,[5]; [18],97% (active)
same,growth inhibition,[5]; at 50.0 µM,98.6% (active)
same,growth inhibition,[5]; at 100.0 µM,8%
same,growth inhibition,[6]; at 1.2 µM,9%
same,growth inhibition,[6]; at 3.7 µM,11%
same,growth inhibition,[6]; [17],1%
same,growth inhibition,[6]; at 11.0 µM,12%
same,growth inhibition,[6]; at 33.0 µM,13%
same,growth inhibition,[6]; [18],97% (active)
same,growth inhibition,[6]; at 50.0 µM,99.1% (active)
same,growth inhibition,[6]; at 100.0 µM,12%
same,growth inhibition,[7]; at 1.2 µM,15%
same,growth inhibition,[7]; at 3.7 µM,15%
same,growth inhibition,[7]; at 11.0 µM,13%
same,growth inhibition,[7]; at 33.0 µM,17%
same,growth inhibition,[7]; at 100.0 µM,16%
same,growth inhibition,[8]; [17],17%
same,growth inhibition,[8]; [18],97% (active)
same,growth inhibition,[8]; at 50.0 µM,97.8% (active)
same,growth inhibition,[9]; at 1.2 µM,23%
same,growth inhibition,[9]; at 3.7 µM,24%
same,growth inhibition,[9]; at 11.0 µM,24%
same,growth inhibition,[9]; at 33.0 µM,26%
same,growth inhibition,[9]; at 100.0 µM,24%
same,growth inhibition,[10]; [17],-19%
same,growth inhibition,[10]; [18],94% (active)
same,growth inhibition,[10]; at 50.0 µM,98.3% (active)
same,growth inhibition,[11]; at 1.2 µM,3%
same,growth inhibition,[11]; at 3.7 µM,3%
same,growth inhibition,[11]; [17],-10%
same,growth inhibition,[11]; at 11.0 µM,2%
same,growth inhibition,[11]; at 33.0 µM,7%
same,growth inhibition,[11]; [18],98% (active)
same,growth inhibition,[11]; at 50.0 µM,99.2% (active)
same,growth inhibition,[11]; at 100.0 µM,6%
same,growth inhibition,[16]; at 1.2 µM,-11%
same,growth inhibition,[16]; at 3.7 µM,-8%
same,growth inhibition,[16]; at 11.0 µM,-15%
same,growth inhibition,[16]; at 33.0 µM,-8%
same,growth inhibition,[16]; at 100.0 µM,-14%
same,growth inhibition,[12]; at 1.2 µM,10%
same,growth inhibition,[12]; at 3.7 µM,12%
same,growth inhibition,[12]; at 11.0 µM,12%
same,growth inhibition,[12]; at 33.0 µM,13%
same,growth inhibition,[12]; at 100.0 µM,14%
same,growth inhibition,[14]; [17],18%
same,growth inhibition,[14]; [18],97% (active)
same,growth inhibition,[14]; at 50.0 µM,98.7% (active)
same,growth inhibition,[15]; at 1.2 µM,12%
same,growth inhibition,[15]; at 3.7 µM,12%
same,growth inhibition,[15]; at 11.0 µM,11%
same,growth inhibition,[15]; at 33.0 µM,15%
same,growth inhibition,[15]; at 100.0 µM,24%
